This is one part of a sample in which the strongest signals are shown more often than they occur.
Tests used:
Test in all cases: glycan array binding signal (z-score within array); higher = stronger binding
Conditions in all cases: glycan notation: IUPAC condensed, linker removed
Gal6S(b1-3)GlcNAc = target: Gal6S(b1-3)GlcNAc
Outline: (§1)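 Columns mapping to the same glycan were averaged after glycan names were converted to IUPAC-condensed notation. The data come from 3228 arrays in the Consortium for Functional Glycomics database, limited to those with an available protein sequence. Binding is reported as a within-array Z-score averaged across arrays of one protein sequence and across linkers.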

Gal6S(b1-3)GlcNAc6S = target: Gal6S(b1-3)GlcNAc6S
Outline: as §1

GalNAc(b1-4)GlcNAc = target: GalNAc(b1-4)GlcNAc
Outline: as §1

GalNAc(b1-4)GlcNAc6S = target: GalNAc(b1-4)GlcNAc6S
Outline: as §1

[1] = target: GlcNAc(b1-2)Man(a1-3)[GlcNAc(b1-2)Man(a1-6)]Man(b1-4)GlcNAc(b1-4)GlcNAc
Outline: as §1

[2] = target: GlcNAc(b1-2)[GlcNAc(b1-4)]Man(a1-3)[GlcNAc(b1-4)][GlcNAc(b1-2)[GlcNAc(b1-6)]Man(a1-6)]Man(b1-4)GlcNAc(b1-4)GlcNAc
Outline: as §1

GlcNAc(b1-3)Fuc = target: GlcNAc(b1-3)Fuc
Outline: as §1

[3] = target: GlcNAc(b1-3)Gal(b1-4)GlcNAc(b1-3)Gal(b1-4)GlcNAc(b1-3)Gal(b1-4)GlcNAc(b1-3)Gal(b1-4)GlcNAc(b1-2)Man(a1-3)[GlcNAc(b1-3)Gal(b1-4)GlcNAc(b1-3)Gal(b1-4)GlcNAc(b1-3)Gal(b1-4)GlcNAc(b1-3)Gal(b1-4)GlcNAc(b1-2)Man(a1-6)]Man(b1-4)GlcNAc(b1-4)GlcNAc
Outline: as §1

[4] = target: GlcNAc(b1-3)Gal(b1-4)GlcNAc(b1-3)[GlcNAc(b1-3)Gal(b1-4)GlcNAc(b1-3)]GalNAc
Outline: as §1

[5] = target: GlcNAc(b1-3)Gal(b1-4)GlcNAc(b1-6)[GlcNAc(b1-3)]Gal(b1-4)GlcNAc
Outline: as §1

GlcNAc(b1-6)GalNAc = target: GlcNAc(b1-6)GalNAc
Outline: as §1

[6] = target: Kdn(a2-3)Gal(b1-4)[Fuc(a1-3)]GlcNAc
Outline: as §1

[7] = target: Man(a1-3)[Man(a1-6)]Man(a1-6)[Man(a1-3)]Man
Outline: as §1

[8] = target: Neu5Ac(a2-3)Gal(b1-3)GlcNAc(b1-3)GalNAc
Outline: as §1

[9] = target: Neu5Ac(a2-3)Gal(b1-3)GlcNAc6S
Outline: as §1

[10] = target: Neu5Ac(a2-3)Gal(b1-4)GlcNAc(b1-3)Gal(b1-3)GlcNAc
Outline: as §1

[11] = target: Neu5Ac(a2-3)Gal(b1-4)GlcNAc(b1-3)Gal(b1-4)GlcNAc(b1-3)Gal(b1-4)GlcNAc(b1-2)Man(a1-3)[Neu5Ac(a2-3)Gal(b1-4)GlcNAc(b1-3)Gal(b1-4)GlcNAc(b1-3)Gal(b1-4)GlcNAc(b1-2)Man(a1-6)]GalNAc
Outline: as §1

[12] = target: Neu5Ac(a2-3)Gal(b1-4)[Fuc(a1-3)]GlcNAc(b1-3)Gal
Outline: as §1

[13] = target: Neu5Ac(a2-6)Gal(b1-4)GlcNAc(b1-2)Man(a1-3)Man(b1-4)GlcNAc(b1-4)GlcNAc
Outline: as §1

[14] = target: Neu5Ac(a2-6)Gal(b1-4)GlcNAc(b1-6)[Gal(b1-3)]GalNAc
Outline: as §1

[15] = target: Neu5Ac(a2-8)Neu5Ac(a2-3)Gal(b1-4)GlcNAc
Outline: as §1

[16] = target: Neu5Ac(a2-8)Neu5Ac(a2-3)[Gal(b1-3)GalNAc(b1-4)]Gal(b1-4)Glc
Outline: as §1

[17] = target: Neu5Ac(a2-8)Neu5Gc(a2-3)Gal(b1-4)GlcNAc
Outline: as §1

[18] = target: Neu5Gc(a2-6)Gal(b1-4)GlcNAc
Outline: as §1

[19] = target: Neu5Gc(b2-6)Gal(b1-4)GlcNAc
Outline: as §1

B1: YghJ (Escherichia coli), E3PJ90 (protein)
chain: MNKKFKYKKSLLAAILSATLLAGCDGGGSGSSSDTPPVDSGTGSLPEVKPDPTPNPEPTPEPTPDPEPTPEPIPDPEPTPEPEPEPVPTKTGYLTLGGSQRVTGATCNGESSDGFTFKPGEDVTCVAGNTTIATFNTQSEAARSLRAVEKVSFSLEDAQELAGSDDKKSNAVSLVTSSNSCPANTEQVCLTFSSVIESKRFDSLYKQIDLAPEEFKKLVNEEVENNAATDKAPSTHTSPVVPVTTPGTKPDLNASFVSANAEQFYQYQPTEIILSEGRLVDSQGYGVAGVNYYTNSGRGVTGENGEFSFSWGEAISFGIDTFELGSVRGNKSTIALTELGDEVRGANIDQLIHRYSTTGQNNTRVVPDDVRKVFAEYPNVINEIINLSLSNGATLGEGEQVVNLPNEFIEQFNTGQAKEIDTAICAKTDGCNEARWFSLTTRNVNDGQIQGVINKLWGVDTNYKSVSKFHVFHDSTNFYGSTGNARGQAVVNISNAAFPILMARNDKNYWLAFGEKRAWDKNELAYITEAPSIVRPENVTRETASFNLPFISLGQVGDGKLMVIGNPHYNSILRCPNGYSWNGGVNKDGQCTLNSDPDDMKNFMENVLRYLSNDRWLPDAKSSMTVGTNLETVYFKKHGQVLGNSAPFAFHKDFTGITVKPMTSYGNLNPDEVPLLILNGFEYVTQWGSDPYSIPLRADTSKPKLTQQDVTDLIAYMNKGGSVLIMENVMSNLKEESASGFVRLLDAAGLSMALNKSVVNNDPQGYPDRVRQRRSTPIWVYERYPAVDGKPPYTIDDTTKEVIWKYQQENKPDDKPKLEVASWQEEVEGKQVTQFAFIDEADHKTPESLAAAKQRILDAFPGLEVCKDSDYHYEVNCLEYRPGTDVPVTGGMYVPQYTQLDLSADTAKAMLQAADLGTNIQRLYQHELYFRTNGRQGERLNSVDLERLYQNMSVWLWNETKYRYEEGKEDELGFKTFTEFLNCYTNNAYVGTQCSAELKKSLIDNKMIYGEESSKAGMMNPSYPLNYMEKPLTRLMLGRSWWDLNIKVDVEKYPGVVNTNGETVTQNINLYSAPTKWFAGNMQSTGLWAPAQQEVSIESKSTVPVTVTVALADDLTGREKHEVSLNRPPRVTKTYDLKANDKVTFKVPYGGLIYIKGDSKEVQSADFTFTGVVKAPFYKDGKWQHDLNSPAPLGELESASFVYTTPKKNLNASNYTGGLEQFANDLDTFASSMNDFYGRDSEDGKHRMFTYKNLPGHKHRFANDVQISIGDAHSGYPVMNSSFSPNSTTLPTTPLNDWLIWHEVGHNAAETPLTVPGATEVANNVLALYMQDRYLGKMNRVADDITVAPEYLEESNGQAWARGGAGDRLLMYAQLKEWAEKNFDIKKWYPDGTPLPEFYSEREGMKGWNLFQLMHRKARGDEVSNDKFGGKNYCAESNGNAADTLMLCASWVAQTDLSEFFKKWNPGANAYQLPGASEMSFEGGVSQSAYNTLASLDLPKPEQGPETINQVTEHKMSAE
glycan array binding signal (z-score) (Gal6S(b1-3)GlcNAc): 0.437
glycan array binding signal (z-score) (Gal6S(b1-3)GlcNAc6S): 2.04
glycan array binding signal (z-score) (GalNAc(b1-4)GlcNAc): 1.36
glycan array binding signal (z-score) (GalNAc(b1-4)GlcNAc6S): 0.943
glycan array binding signal (z-score) [1]: 0.16
glycan array binding signal (z-score) [2]: -0.048
glycan array binding signal (z-score) (GlcNAc(b1-3)Fuc): -0.862
glycan array binding signal (z-score) [3]: 4.26
glycan array binding signal (z-score) [4]: 2.97
glycan array binding signal (z-score) [5]: -1.26
glycan array binding signal (z-score) (GlcNAc(b1-6)GalNAc): -1.05
glycan array binding signal (z-score) [6]: -0.222
glycan array binding signal (z-score) [7]: -1.22
glycan array binding signal (z-score) [8]: -0.159
glycan array binding signal (z-score) [9]: -0.847
glycan array binding signal (z-score) [10]: 0.515
glycan array binding signal (z-score) [11]: 2.64
glycan array binding signal (z-score) [12]: -1.23
glycan array binding signal (z-score) [13]: -1
glycan array binding signal (z-score) [14]: -1.4
glycan array binding signal (z-score) [15]: 5.47
glycan array binding signal (z-score) [16]: 0.298
glycan array binding signal (z-score) [17]: -0.939
glycan array binding signal (z-score) [18]: -0.154
glycan array binding signal (z-score) [19]: 3.37

From the supplement of paper PMC8728848
